“And” between values parts separate entries of the source, which are not always exact repeats. Equal values may be shown once. Inconclusive results are not listed. A call without a number means that no potency is given here. A number with no mark means an inactive call. The source made the active and inactive calls. Calls come from the whole dose curve; as a rule, active = well fitted inhibition curve with a large enough effect; inconclusive = small, poorly fitted or top-dose-only effect; inactive = no such curve, though single readings can be large or run the other way.

The source of these data is PubChem BioAssay (NCATS).
Potency is the fitted concentration of half-maximal effect.

This experiment can be described thus: Primary qHTS for inhibitors of nuclear receptor binding SET domain protein 2 (NSD2) in an RCH-ACV wild type WT cells (2C) (AID 1645877). Note: nearly all actives have a fitted effect of over 70% in size. Conditions: RCH-ACV (leukaemia line) NSD2 WT (2C) viability, CellTiter-Glo, 72 h; series mostly up to 44.9 µM. (In general: In qHTS, concentration-response curves come from the screen itself.)
For `OC[C@H]1O[C@H](O[C@]2(CCl)O[C@H](CCl)[C@@H](O)[C@@H]2O)[C@H](O)[C@@H](O)[C@H]1Cl`, the Potency entry is “inactive”.
Turning to `NC(CO)(CO)CO`, the Potency result was “inactive”.
On the same count and under the same terms, next, `CN1CCN(C(c2ccccc2)c2ccccc2)CC1`: “inactive”; `OCc1ccccc1O`: “inactive”; `O=C(OCC(O)CO)c1ccccc1Nc1ccnc2cc(Cl)ccc12` (stereo unspecified): 23.7 µM (active).
`N[C@@H](CCC(=O)N[C@@H](CS)C(=O)NCC(=O)O)C(=O)O`: the Potency result is “inactive”.
For `OC[C@H]1O[C@@H](n2cnc3c(=S)nc[nH]c32)[C@H](O)[C@@H]1O`, the Potency is 0.422 µM (active).
On the same count and under the same terms, next, `CCCCCCC[N+](CC)(CC)CCCCc1ccc(Cl)cc1`: 1.88 µM (active).
Still for that read-out and setting: next, `CCN(CC)CCNC(=O)COc1ccc(Cl)cc1`: “inactive”.
Same read-out and setting: next, `Oc1cc(O)c2c(c1)O[C@H](c1ccc(O)c(O)c1)[C@H](O)C2`: “inactive”.
`Cc1ccnc(NS(=O)(=O)c2ccc(N)cc2)n1`: the Potency entry was “inactive”.
Same read-out and setting: the result for `CCCCCCCCCCCCCCNCCO` reads 7.5 µM (active); that for `CC[N+](CC)(CCNC(=O)C(=O)NCC[N+](CC)(CC)Cc1ccccc1Cl)Cc1ccccc1Cl`, “inactive”.
As for `Cc1nc2n(c(=O)c1CCN1CCC(c3noc4cc(F)ccc34)CC1)CCC[C@H]2O`, the Potency entry is “inactive”.
Still for that read-out and setting: the result for `C[C@H](CCC(=O)O)[C@H]1CC[C@H]2[C@@H]3C(=O)C[C@@H]4CC(=O)CC[C@]4(C)[C@H]3CC(=O)[C@]12C` reads “inactive”; that for `CC(C)=CCC1C(=O)N(c2ccccc2)N(c2ccccc2)C1=O`, 15 µM (active); that for `COc1c(C)c2c(c(O)c1C/C=C(\C)CCC(=O)O)C(=O)OC2`, 53.1 nM (active) and 590 nM (active).
On the same count and under the same terms, next, `Cc1ccc(C(=O)C(C)CN2CCCCC2)cc1` (stereo unspecified): 21.1 µM (active).
Same read-out and setting: next, `CCCN1CCCC[C@H]1C(=O)Nc1c(C)cccc1C`: “inactive”.
`CC(=O)CC(c1ccc([N+](=O)[O-])cc1)c1c(O)c2ccccc2oc1=O` (stereo unspecified): the Potency entry is “inactive”.
Same read-out and setting: the result for `Cc1ncc(CSSCc2cnc(C)c(O)c2CO)c(CO)c1O` reads “inactive”; that for `CCCCS(=O)(=O)N[C@@H](Cc1ccc(OCCCCC2CCNCC2)cc1)C(=O)O`, “inactive”.
For `CCn1cc(C(=O)O)c(=O)c2cnc(N3CCCC3)nc21`, the activity change, negative = cell killing was -0.361% [at 9.23 µM].
Consider `Oc1c(I)cc(I)c2cccnc12`, for which the Potency is 2.11 µM (active).
The same measure, in the same setting: the result for `CN(C)CCOc1ccccc1Cc1ccccc1` reads “inactive”; that for `Cc1cc2c(cc1CC(=O)c1sccc1S(=O)(=O)Nc1onc(C)c1Cl)OCO2`, “inactive”; that for `CC(=O)N(O)CCCCCNC(=O)CCC(=O)N(O)CCCCCNC(=O)CCC(=O)N(O)CCCCCN`, 4.73 µM (active) and 4.68 µM (active).
With `CC(=O)Nc1c(I)cc(I)c(C(=O)O)c1I`, the Potency result was “inactive”.
Still for that read-out and setting: next, `COc1ccc(C2C(=O)c3ccccc3C2=O)cc1`: “inactive”.
Still for that read-out and setting: next, `O=C1c2ccccc2C(=O)C1c1ccccc1`: “inactive”; `CC(=O)Oc1ccc(C(=C2CCCCC2)c2ccc(OC(C)=O)cc2)cc1`: “inactive”; `O=c1[nH]c(=O)n([C@H]2CCCO2)cc1F`: “inactive”.
With `O=c1[nH]c(=O)n([C@H]2C[C@H](O)[C@@H](CO)O2)cc1C(F)(F)F`, the Potency was 106 nM (active) and 662 nM (active).
In the case of `NCCc1ccn[nH]1`, the Potency result was “inactive”.
For the molecule `COc1ccc(CCN2CCC(Nc3nc4ccccc4n3Cc3ccc(F)cc3)CC2)cc1`, the Potency is 5.31 µM (active).
Still for that read-out and setting: the result for `COc1cc(C(=S)N2CCOCC2)cc(OC)c1OC` reads “inactive”.
